# Assay outcomes (PubChem BioAssay)
# Compounds with a hit are over-represented: about 10% of the library has one in this group of screens.
# FLuc inh = inhibitors of firefly (Photinus pyralis) luciferase; P08659; purified P. pyralis luciferase, luminescence, biochemical; Potency, µM (series often up to 115 µM), most hits filed as inhibitors; actives 2.5% (n = 76,000); AID 1347043; note: nearly all actives have a fitted effect of over 65% in size
#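 Luminescence read by CCD imaging after purified firefly luciferase (10nM final) was added to substrate buffer holding 10uM D-luciferin and 10uM ATP, pH 7.5, pre-dosed with compound.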
# 3T3 cytotox = kills NIH 3T3 cells; NIH 3T3 viability, CellTiter-Glo ATP luminescence, 48-72 h; Potency, µM (top dose mostly 96.7 µM), hits mostly inhibitors; actives 4.3% (n = 94,000); note: nearly all actives have a fitted effect of over 55% in size
#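 Luminescent ATP readout (CellTiter-Glo, 10 min RT) after 48 or 72 hr compound exposure of NIH 3T3 cells seeded at 400 cells/well in 1536-well format; quantitative HTS.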
# HEK293 tox = HEK 293 cell cytotoxicity; HEK 293 viability, ATP luminescence (CellTiter-Glo), 48-72 h; Potency, µM (series often up to 115 µM), most hits filed as inhibitors; actives 6.6% (n = 94,000); note: nearly all actives have a fitted effect of over 60% in size
#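 Viability of HEK 293 cells, plated at 250 cells/well, was judged by cellular ATP after compound treatment for 48 or 72 hr. Luminescence was imaged 10 min after CellTiter-Glo addition at room temperature.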
# NPR1 antag = blocks ANP-stimulated signaling of human Npr1 receptor; P16066; HEK293 hNpr1 GloSensor cGMP, ANP-stimulated luminescence; Potency, µM (series often up to 46.3 µM), usual class: inhibitors; AID 1347048; actives 1.6% (n = 76,000); calls by dose curve; note: nearly all actives have a fitted effect of over 60% in size
#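 HEK293 cells stably expressing human Npr1 and cGMP GloSensor pGS-40F, loaded 2 h with 2% GloSensor reagent, given compound 30 min at room temperature. Luminescence read before and 20 min after 0.1 nM hNppA.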
# GPT2 inhibitor = GPT2 alanine aminotransferase inhibition | Recombinant GPT2, coupled pyruvate oxidase/HRP Amplex Red fluorescence | Potency, µM (series often up to 57.7 µM), most hits filed as inhibitors | actives 0.25% (n = 100,000) | AID 1671188; note: nearly all actives have a fitted effect of over 60% in size
#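 Inhibition is scored from Amplex Red fluorescence generated when pyruvate oxidase and HRP act on pyruvate released by GPT2. Reactions contain 10ng/uL enzyme, 250uM a-KG and 2mM L-alanine and run 30 min at room temperature.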
# A number is an active result; 0 = inactive; ? = inconclusive; - = no result shown; [ ] = another dose, or the depositor's remark. Unless noted, calls come from the whole dose curve; as a rule, active = well fitted curve in the direction sought with a large enough effect; inconclusive = small, poorly fitted or top-dose-only effect, or another doubt; inactive = no such curve, though single readings can be large; an effect the other way counts as inactive or inconclusive.
SMILES,FLuc inh,3T3 cytotox,HEK293 tox,NPR1 antag,GPT2 inhibitor
Cc1cc(C(=O)N2CCC3(CC2)Nc2ccccc2NC3=O)c2ccccc2n1,0,0,0,0,0[11.5 µM]
Cn1ncc2c(C(=O)NCC(=O)c3ccccc3)cc(-c3ccccc3F)nc21,-,0,?,-,-
CCCc1cc(N2CCC(NCc3cc(F)c(F)c(F)c3)CC2)nc(C)n1,0,?,50µM,0,0
Cn1c2c(c3cc(F)ccc31)CN(C(=O)Nc1cccc(F)c1)CC2,?,22µM,45µM,0,0
COc1ccccc1-c1ccc(CN2CCCCC2C(=O)NCc2ccccc2Cl)cc1 (centres undefined),-,28µM,?,-,-
O=Cc1ccccc1-c1cnc2ccccc2c1,-,79.4µM,0,-,0
COc1ccc(C2(C(=O)NCCc3ncc(C)n3C3CC3)CC2)cc1,0,0,?,0,0
Cc1noc(C)c1-c1cnc(NC(=O)c2ccc(Cl)cc2)c2c1CCO2,0,89µM,0,0,0
O=C(NCCc1ccc(Cl)cc1)c1cc(-c2cccs2)c2cccn2n1,-,?,45µM,-,0
CCCn1ncnc1C(C)Nc1cc(C(C)C)nc2cc(C)nn12 (centres undefined),0,35µM,?,0,0
Cc1cc(F)ccc1-c1[nH]nc2ncc(-c3ccsc3)nc12,0,20µM,?,0,0
CC(C)N1C(=O)OCC12CCN(Cc1cccc(C#N)c1)C2 (centres undefined),0,?,0,0,0
COc1ccc(-c2nc(C3CC3)nc3c2CN([S+](=O)([O-])c2ccccc2)CC3)cc1,-,18µM,0,-,0
Cc1ccc(-c2ncc(C(=O)Nc3ccc(F)cc3C)c(-c3ccncc3)n2)cc1,0,22µM,40µM,0,0
OCc1ccc(CN2CCC[C@H]2c2nc(-c3ccc(N4CCOCC4)nc3)no2)o1,0,0,?,0,0
NC(=O)c1ccc(NC(=O)Cn2nc3c(cc2=O)CCCCC3)cc1,0,0,0,0,0
O=C(Nc1cccc(C(F)(F)F)c1)c1nc2c(o1)CCN(Cc1ccccc1)CC2,0,?,?,0,?
CCN(CC)C(=O)N1CCC(c2noc(COc3ccc(F)cc3)n2)C1 (centres undefined),-,?,45µM,-,0
Cc1ccc(-c2ccc3nnc(CNC(=O)c4cc(Cl)ccc4F)n3n2)cc1,0,?,?,0,0
Cc1ccccc1CN1Cc2nc(-c3ccsc3)ccc2OCC1=O,0,?,89.1µM,0,0
C=CCOc1c(OC)ccc2c1CN(CCOC)C(=O)CCN2CC(O)COc1ccccc1 (centres undefined),-,0,?,-,-
Cc1nnc(-c2cc(N3CCN(c4ccccn4)CC3)ccn2)n1-c1ccccc1,0,?,?,0,0
O=C(c1nc2ncccn2n1)N1CCCn2cc(-c3ccccc3)nc21,0,0,?,0,0
Fc1ccc(-c2nnc3ccc(N4CCN(c5ccccn5)CC4)nn23)nc1,0,?,0,0,0
CN1CCCN(S(=O)(=O)c2cccc(Cl)c2)c2ccccc21,0,?,40µM,0,0
O=C(c1n[nH]c2ccccc12)N1CCc2c(nc3cc(-c4ccccc4Cl)[nH]n3c2=O)C1,0,0,0,0,0
CCOc1ccc(NC(=O)Cn2ccn3nc4c(c3c2=O)CC(C)CC4)cc1 (centres undefined),0,32µM,40µM,0,0
COc1ccccc1CN1CCc2ncc(C(=O)Nc3ccccc3)n2CC1,0,?,?,0,0
CN(C)Cc1cccc(-c2cc3c(ccn3Cc3cccnc3)c(C3=CCOCC3)n2)c1,0,?,35µM,0,0
